Test results from PubChem BioAssay AID1626 (SRMLSC, 2009).
Screen size: about 220,000 compounds; about 2,000 (0.91%) were called active. Inconclusive results (about 2%) are left out. Cut-off read from the data, not from the text of the source: inconclusive = inhibition above about 80% without an active follow-up result; inactive = below that; test concentration not stated here. Only a sample is shown. Potency and affinity values are given separately.

Experiment: M. tuberculosis H37Rv growth inhibitors, H37Rv strain (AID 1626);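 note: bacteria incubated seven days before Alamar blue readout; 0% = bacteria only wells and 100% = bacteria with antibiotic wells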
Conditions: active compounds read high, concentration not given here

| SMILES | inhibition |
| --- | --- |
| CC(C)(C)NS(=O)(=O)c1ccc(CCC(=O)Nc2ccc3c(c2)OCCO3)cc1 | -4.02% (inactive) |
| COc1ccccc1S(=O)Cc1ccc(C(=O)O)o1 (stereo not given) | -6.58% (inactive) |
| C=C1c2cccc(O)c2C(O)=C2C(=O)[C@]3(O)C(O)=C(C(N)=O)C(=O)[C@@H](N(C)C)[C@@H]3[C@@H](O)[C@H]12 | 1.79% (inactive) |
| CN(C)[C@@H]1C(=O)C(C(N)=O)=C(O)[C@@]2(O)C(=O)C3=C(O)c4c(O)cccc4[C@@](C)(O)[C@H]3[C@H](O)[C@@H]12 | 11.9% (inactive) |
| C[C@H]1c2cccc(O)c2C(O)=C2C(=O)[C@]3(O)C(O)=C(C(N)=O)C(=O)[C@@H](N(C)C)[C@@H]3[C@@H](O)[C@@H]21 | 63.7% (inactive) |
| CN(C)[C@@H]1C(=O)C(C(N)=O)=C(O)[C@@]2(O)C(=O)C3=C(O)c4c(O)cccc4[C@@](C)(O)[C@H]3C[C@@H]12 | -3.76% (inactive) |
| CCN(CC)c1nc2ccccc2[nH]c1=O | -5.3% (inactive) |
| COc1ccc(C(=O)N/N=C/c2sc(=O)n(Cc3cccc(C(=O)O)c3)c2Cl)cc1 | -6.32% (inactive) |
| O=C(NCc1cccc(Br)c1)C1CC(c2ccc(C(F)(F)F)cc2)=NO1 (stereo not given) | 18.7% (inactive) |
| O=C(O)c1cccc(N2C(=O)/C(=C/c3ccc([N+](=O)[O-])cc3)C=C2c2ccccc2)c1 | 1.03% (inactive) |
| O=C1/C(=C/c2ccc([N+](=O)[O-])cc2)C=C(c2ccccc2)N1c1ccccc1 | -2.05% (inactive) |
| COCCCNC(=O)c1ccc(CS(=O)(=O)c2ccc(Br)cc2)o1 | -8.42% (inactive) |
| Cc1nc(CNC(=O)CC2C(=O)NCCN2Cc2cccc(Oc3ccccc3)c2)cs1 (stereo not given) | -3.5% (inactive) |
| COc1cc2c(cc1OC)C(C)N(C(C)=O)CC2 (stereo not given) | -6.23% (inactive) |
| COC(=O)c1sccc1NC(=O)c1sccc1C | 0.49% (inactive) |
| CCCCOc1ccc(C(=O)Nc2ccc(N3CCN(C)CC3)cc2)cc1 | 16.1% (inactive) |
| Cc1cc(C)c(NC(=O)c2cn3c4c(c(N5CCN(C)CC5)c(F)cc4c2=O)OCC3C)c(C)c1 (stereo not given) | 9.11% (inactive) |
| COc1ccc(CCC(=O)Nc2cccc(Cl)c2)cc1 | 10.2% (inactive) |
| Cc1nc2c(C)cccc2cc1C(=O)N/N=C/c1ccc(C(=O)O)cc1 | -1.57% (inactive) |
| COC(=O)c1cccc(NC(=O)/C=C/c2ccc([N+](=O)[O-])cc2)c1 | 3.4% (inactive) |
| O=C(/C=C/c1cccs1)Nc1ccc([N+](=O)[O-])cc1 | 4.49% (inactive) |
| Cc1ccc(NC(=O)/C=C/c2cccs2)c([N+](=O)[O-])c1 | -6.44% (inactive) |
| Cc1cc(C)cc(NC(=O)/C=C/c2ccc([N+](=O)[O-])s2)c1 | 15.5% (inactive) |
| COC(=O)c1cccc(NC(=O)/C=C/c2cccc([N+](=O)[O-])c2)c1 | -2.96% (inactive) |

| SMILES | inhibition |
| --- | --- |
| Cc1ccc(NC(C)C(=O)N/N=C/c2ccc([N+](=O)[O-])s2)cc1 (stereo not given) | 75% (inactive) |
| CCCC(c1nnnn1C(C)(C)C)N1CCN(Cc2ccccc2OC)CC1 (stereo not given) | -3.31% (inactive) |
| CCOC(=O)c1[nH]c(C)c(C(=O)NCc2cccnc2)c1C | -1.85% (inactive) |
| O=C(NCc1ccccn1)c1ccc(Cl)c(S(=O)(=O)Nc2ccccc2C(=O)NCc2ccccn2)c1 | -4.28% (inactive) |
| CCN1CCN(C(=O)c2cn(CCOC)c(=O)c3c2c2ccccc2n3C)CC1 | 2.91% (inactive) |
| O=C(CCC1CCCN(C(=O)c2ccsc2)C1)N1CCN(c2ccccn2)CC1 (stereo not given) | -1.82% (inactive) |
| COc1cccc(OC)c1C(=O)NC(=S)Nc1ccc2c(c1)OCCO2 | 7.64% (inactive) |
| COC(=O)N/N=C/c1ccccc1 | 3.14% (inactive) |
| CC(C)(C)OC(=O)N1CCN(C(=O)Nc2ccc3c(c2)OCCO3)CC1 | 3.99% (inactive) |
| CC(=O)NC(CCS(C)(=O)=O)C(=O)Nc1cc(Cl)ccc1Cl (stereo not given) | 4.83% (inactive) |
| COc1ccccc1NC(=O)CN1C(=O)NC(CC(C)C)C1=O (stereo not given) | -11.7% (inactive) |
| CCc1nnc(NS(=O)(=O)c2ccc(N=Cc3c(C)[nH]n(-c4ccc(Cl)cc4)c3=O)cc2)s1 | 12.1% (inactive) |
| Cc1ccc(-n2[nH]c(C)c(C=Nc3ccc(S(=O)(=O)Nc4nccs4)cc3)c2=O)c(C)c1 | 45.6% (inactive) |
| COc1ccc(NC(=O)CN(Cc2ccccc2)Cc2ccccc2)cc1S(N)(=O)=O | 4.02% (inactive) |
| CN(Cc1ccccc1)c1nc(-c2ccc([N+](=O)[O-])cc2)nc2ccccc12 | 0.45% (inactive) |
| O=[N+]([O-])c1ccc(-c2nc(NCc3ccccc3)c3ccccc3n2)cc1 | -2.12% (inactive) |
| Cc1ccc(-c2nc(Cl)nc3ccccc23)cc1 | -2.37% (inactive) |
| Cc1ccc(Nc2nc(-c3ccncc3)nc3ccccc23)cc1 | -4.95% (inactive) |
| CC1(C(=O)N2CCN(c3ccccc3)CC2)CC1(Cl)Cl (stereo not given) | 0.45% (inactive) |
| COCCCNC(=O)CSc1nc2sc(C(=O)OC)c(C)c2c(=O)n1N | 7.98% (inactive) |
| CN(C)C(=O)Cn1c(SCC(=O)N2CCCc3ccccc32)nc2ccccc21 | -5.91% (inactive) |
| Cc1ccc(OCc2nc3c4c(ncn3n2)-c2ccccc2CC42CCCC2)cc1 | -1.61% (inactive) |
| COc1ccc2c(c1)CCC/C2=N/OC(=O)c1ccccc1OC | 10.5% (inactive) |
| CCCSc1nc2c(=O)[nH][nH]c(=O)c2n1Cc1ccccc1 | -2.99% (inactive) |

| SMILES | inhibition |
| --- | --- |
| CCOC(=O)CSc1nnc(-c2ccccc2OC)o1 | 10.6% (inactive) |
| O=C(CSc1nnc(-c2ccccc2NC(=O)c2ccccc2)o1)OC1CCCCC1 | 61.5% (inactive) |
| CCOC(=O)N1CCN(C(=O)CSc2nnc(-c3cc(OC)ccc3OC)o2)CC1 | 17.1% (inactive) |
| O=C(Nc1ccccc1-c1nnc(SCc2ccccc2)o1)c1ccccc1 | 8.97% (inactive) |
| COc1ccc(-c2nnc(SCC(=O)N3CCCCC3)o2)c(OC)c1 | 3.89% (inactive) |
| COC(=O)CSc1nnc(-c2ccccc2OC)o1 | 1.84% (inactive) |
| C#CCNC(=O)C1=C[C@@H](C)[C@H](CCCO)[C@@H](OCC)O1 | -2.73% (inactive) |
| O=C(CCn1[nH]c(=O)c2ccccc2c1=O)NCCO | -2.07% (inactive) |
| COc1cccc(-c2nc(-c3ccc(NC(=O)c4ccncc4)cc3)no2)c1 | 7.98% (inactive) |
| CC1(C)OC(=O)C(=NNc2ccc(Br)cc2)C(=O)O1 | 76.6% (inactive) |
| O=C1c2ccccc2C(=O)N1CCCCN(C(=O)c1ccc([N+](=O)[O-])cc1)c1ccc(Cl)cc1 | -7.62% (inactive) |
| O=C1c2ccccc2C(=O)N1CCCCN(C(=O)c1cccc([N+](=O)[O-])c1)c1ccc(Cl)cc1 | -4.65% (inactive) |
| CCOC(=O)C1(CCOc2ccccc2)CCN(Cc2ccc3c(c2)OCCO3)CC1 | -3.31% (inactive) |
| O=c1[nH]c(=O)n(CCOc2ccc(Cl)cc2)cc1Br | -3.97% (inactive) |
| COCCNC(=S)N1CCC(c2nc(-c3ccc(F)cc3)no2)CC1 | -1.41% (inactive) |
| CC1=Nc2ccccc2/C1=C/c1sc(=S)n(-c2cccc(C(=O)O)c2)c1O | 4.52% (inactive) |
| CC1=Nc2ccccc2/C1=C/c1sc(=O)n(CC(=O)N2CCCC2)c1O | -8.48% (inactive) |
| CC(C)CN(CCC(=O)O)CC(C)C | -0.69% (inactive) |
| CCOC(=O)c1cnc(-n2nc(C)cc2C)nc1N1CC(C)OC(C)C1 (stereo not given) | -1.14% (inactive) |
| CCOC(=O)c1cnc(-n2nc(C)cc2C)nc1NCCO | 4.03% (inactive) |
| CCOC(=O)c1cnc(-n2cc(C)cn2)nc1NCc1ccc2c(c1)OCO2 | 59.5% (inactive) |
| CCOC(=O)c1cnc(-n2nc(C)cc2C)nc1Oc1ccccc1F | -2.19% (inactive) |
| CCOC(=O)c1ccc(NCc2ccc3c(c2)OCO3)cc1 | 7.94% (inactive) |
| CCOC(=O)c1cnc(-n2nc(C)cc2C)nc1Nc1ccccc1OC | 25.4% (inactive) |

| SMILES | inhibition |
| --- | --- |
| O=C(Cn1c(=O)n(-c2ccccc2)c(=O)c2oc3ccccc3c21)Nc1ccccc1 | -0.16% (inactive) |
| O=C1CC(=O)CC(c2ccccc2Cl)C1 | -8.51% (inactive) |
| CCO[C@H]1OC(C(=O)O)=C[C@@H](C(C)(C)C)[C@@H]1CCCO | -7.81% (inactive) |
| NS(=O)(=O)c1ccc(C(=O)Nc2ccc(-c3nc4cccnc4s3)cc2)cc1 | 9.76% (inactive) |
| Cc1cc(C)c2c3c(cn2n1)c(=O)n(C)c(=O)n3C | 4.42% (inactive) |
| O=C(CCCSc1nc2ccccc2[nH]1)NCc1ccccc1Cl | -0.81% (inactive) |
| Cc1cc2nc(CCl)cc(=O)n2[nH]1 | 2.54% (inactive) |
| COCCn1cnc2c1c(=O)n(CC(=O)OCC#N)c(=O)n2Cc1ccccc1 | 1.32% (inactive) |
| O=C(c1ccccc1)N1CCN(c2ccc([N+](=O)[O-])c(NCC3CCCO3)c2)CC1 (stereo not given) | 3.59% (inactive) |
| O=C(O)CSCC(=O)NC1CCCc2ccccc21 (stereo not given) | 0.52% (inactive) |
| O=C(COc1ccccc1)NC1CCCc2ccccc21 (stereo not given) | -1.62% (inactive) |
| Cc1cc(/C=C2/NC(=O)N(Cc3ccccc3F)C2=O)c(C)n1C(C)C | 7.35% (inactive) |
| Cc1nn(C(=O)c2cccc([N+](=O)[O-])c2)c(C)c1Sc1ccccc1 | 0.41% (inactive) |
| Cc1ccc(OCc2nnc(SCC(=O)c3cccc([N+](=O)[O-])c3)n2C)cc1 | 3.44% (inactive) |
| COc1ccc(NC(=O)C2CCC(N3C(=O)C4C5C=CC(C5)C4C3=O)CC2)cc1 (stereo not given) | -14.2% (inactive) |
| O=C(COc1ccc2c(c1)CCC2)NCc1ccc(Cl)cc1 | 13.4% (inactive) |
| COc1cc(NC(=O)COc2ccc(-n3ccnc3)cc2)cc(OC)c1 | 54.1% (inactive) |
| O=C(COc1ccc2ccccc2c1)Nc1ccc(Cc2ccncc2)cc1 | 11.6% (inactive) |
| CC(=O)c1ccc(NC(=O)COc2ccc3c(c2)OCO3)cc1 | 14% (inactive) |
| O=C(COc1cc(Cl)ccc1Cl)Nc1ccc2c(c1)CCC2 | 3.53% (inactive) |
| O=C(COc1ccc(-n2ccnc2)cc1)Nc1cccc(Cl)c1 | 3.18% (inactive) |
| O=C(O)COCC(=O)Nc1ccc2c(c1)CCC2 | -2.88% (inactive) |
| O=C(COc1ccc(Cl)cc1)NCc1ccncc1 | 0.93% (inactive) |
